From PubChem BioAssay (Tox21)
Records with an inconclusive call do not appear. Activity calls are given as the source filed them. Unless noted, calls follow the shape of the full dose curve.

Assays:
[1] = Nuclear factor erythroid 2-related factor 2/antioxidant responsive element (Nrf2/ARE) small molecule agonists: qHTS cell viability counter screen in human keratinocytes (AID 1919968; active = well fitted curve in the direction sought with a large enough effect in the repeat runs; an effect the other way counts as inactive or inconclusive; also: nearly all actives have a fitted effect of over 55% in size; also: potency is read from the fitted curve at half-maximal effect)
Procedure, shortened: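 After a 5 h attachment period, ARE-reporter keratinocytes were dosed with compounds in DMSO and then cultured 23 h at 37 C. Cell viability came from CellTiter-Fluor signal read after a further 1 h.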

[2] = Nuclear factor erythroid 2-related factor 2/antioxidant responsive element (Nrf2/ARE) small molecule agonists: luciferase reporter gene qHTS assay in human keratinocytes (AID 1919969); also: nearly all actives have a fitted effect of over 35% in size; also: potency is read from the fitted curve at half-maximal effect
[3] = molecular target: Gonadotropin-releasing hormone receptor (Homo sapiens) (UniProt P30968); assay: Human gonadotropin-releasing hormone receptor (GnRHR) small molecule agonists, calcium flux assay in GnRHR-HEK293 cells (AID 1920063); also: nearly all actives have a fitted effect of over 35% in size
Procedure, shortened: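 We seeded human GnRHR-expressing HEK293 cells for 18 hours, loaded them with calcium dye for an hour at 37 C, added test compounds, and recorded fluorescence intensity kinetically for three minutes.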

[4] = molecular target: KiSS-1 receptor (Homo sapiens) (UniProt Q969F8); assay: Human kisspeptin (KISS1R) small molecule agonists, calcium flux assay in KISS1R-HEK293 cells (AID 1920064; active = well fitted curve in the direction sought with a large enough effect in the repeat runs; an effect the other way counts as inactive or inconclusive)
Procedure, shortened: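 Kinetic calcium assay, 1 s sampling over 3 min at Ex/Em 480/540, in HEK293 cells engineered with human KISS1R; compounds delivered in DMSO after 1 h dye loading.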

[5] = G protein-coupled receptor (GPCR) small molecule agonists, calcium flux assay: HEK293 wild type cell line counter screen (AID 1920065)
Procedure, shortened: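 Calcium-sensitive dye, loaded 1 h at 37 C into cells cultured 18 h, reports compound-evoked calcium release as fluorescence (Ex/Em 480/540), measured over 3 min. Agonist mode; 15-point titrations, triplicate.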

[6] = p53 small molecule agonists, cell-based qHTS assay with human liver microsomes (AID 1963577);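 also: p53 response element beta-lactamase reporter cells with liver microsomes plus NADPH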
Procedure, shortened: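 With metabolic activation: human liver microsomes (0.5 mg/mL final) plus NADPH (0.5 mg/mL final) added alongside compounds to p53RE-bla cells; 16 h 37 C exposure; beta-lactamase read by LiveBLAzer fluorescence.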

[7] = p53 small molecule agonists, cell-based qHTS assay with rat liver microsomes (AID 1963578)
Procedure, shortened: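 Metabolic activation by rat liver microsomes and NADPH, each 0.5 mg/mL final, added right after compounds to p53RE-bla reporter cells (4,000/well, plated 5 h earlier). 16 h at 37 C, then LiveBLAzer substrate for 2 h at room temperature in the dark; fluorescence read-out.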

[8] = p53 small molecule agonists, cell-based qHTS assay with human liver microsomes: qHTS cell viability counter screen (AID 1963579); also: nearly all actives have a fitted effect of over 45% in size; also: potency is read from the fitted curve at half-maximal effect
Procedure, shortened: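 Metabolic activation used human liver microsomes and NADPH, both 0.5 mg/mL final, over 16 hours at 37 C on p53RE-bla cells (4,000/well). Cytotoxicity measured by CellTiter-Glo luminescence, 30 min at room temperature.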

[9] = p53 small molecule agonists, cell-based qHTS assay with rat liver microsomes: qHTS cell viability counter screen (AID 1963580); also: nearly all actives have a fitted effect of over 45% in size
Procedure, shortened: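 In HCT-116 cells carrying a p53 response element-bla reporter, compounds were metabolically activated in situ by rat liver microsomes with NADPH over 16 h. Cell ATP content then served as the cytotoxicity measure.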

[10] = p53 small molecule agonists, cell-based qHTS assay: qHTS cell viability counter screen (AID 1963581); also: nearly all actives have a fitted effect of over 45% in size
Procedure, shortened: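 Following 5 h attachment, HCT-116 p53RE-bla cells took up compound for 16 h at 37 C; the reporter was read with B/G FRET substrate (2 h RT), and viability then via CellTiter-Glo ATP luminescence.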

[11] = molecular target: 5-hydroxytryptamine receptor 2A (Homo sapiens) (UniProt P28223); assay: 5-hydroxytryptamine receptor 2A (HTR2A) small molecule agonists, cell-based qHTS assay (AID 1963587); also: nearly all actives have a fitted effect of over 30% in size
Procedure, shortened: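 HTR2A-CHO cells, plated 18 h at 37 C/5% CO2, dye-loaded 1 h at 37 C; compounds in DMSO added by pin tool (agonist mode). Intracellular calcium flux read as kinetic fluorescence on FDSS over 2 min at 1 s intervals.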

[12] = molecular target: Muscarinic acetylcholine receptor M1 (Homo sapiens) (UniProt P11229); assay: Cholinergic receptor muscarinic 1 (CHRM1) small molecule antagonists, cell-based qHTS assay (AID 1963588); also: nearly all actives have a fitted effect of over 40% in size
Procedure, shortened: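 CHRM1-CHO calcium-flux assay, antagonist mode. Cells were seeded 18 h, dye-loaded 1 h at 37 C and given compound for 5 min at RT, then acetylcholine was added at 50nM. FDSS fluorescence was read 3 min; 15 concentrations, three runs.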

[13] = molecular target: Muscarinic acetylcholine receptor M1 (Homo sapiens) (UniProt P11229); assay: Cholinergic receptor muscarinic 1 (CHRM1) small molecule agonists, cell-based qHTS assay (AID 1963589); also: nearly all actives have a fitted effect of over 35% in size
Procedure, shortened: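 Measures agonist-induced intracellular calcium rise. Stable human CHRM1 CHO line, 1 h dye load at 37 C, compounds from DMSO, kinetic fluorescence read.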

[14] = molecular target: D(2) dopamine receptor (Homo sapiens) (UniProt P14416); assay: Dopamine D2 receptor (DRD2) small molecule antagonists, cell-based qHTS assay (AID 1963595; active = well fitted inhibition curve with a large enough effect in the signal ratio in the repeat runs, with a control signal flat; the % refers to the signal ratio)
Procedure, shortened: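 HEK293 cells stably expressing DRD2 were preincubated with 0.1 mM Ro20-1724, then with compound for 10 min at room temperature. Cells were stimulated with 200 nM NKH477 plus 12 nM quinpirole for 30 min, and cAMP was read by HTRF.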

[15] = molecular target: Beta-2 adrenergic receptor (Homo sapiens) (UniProt P07550); assay: Adrenergic beta2 receptor (ADRB2) small molecule antagonists, cell-based qHTS assay (AID 1963592); also: nearly all actives have a fitted effect of over 50% in size; also: potency is read from the fitted curve at half-maximal effect; as to activity change, negative = inhibition: series mostly up to about 92 µM
Procedure, shortened: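 Cells (CHO, stable ADRB2 overexpression) incubated 18-20hr at 37C; compounds added from DMSO; agonist mix (1nM isoproterenol, 100uM IBMX, 25uM Ro-20-1724) added; 0.5hr RT; d2-cAMP and anti-cAMP-cryptate added; 1hr RT; 665/615 nm read.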

[16] = molecular target: D(2) dopamine receptor (Homo sapiens) (UniProt P14416); assay: Dopamine D2 receptor (DRD2) small molecule agonists, cell-based qHTS assay (AID 1963594); also: nearly all actives have a fitted effect of over 35% in size
Procedure, shortened: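 HEK293 cells stably expressing DRD2 were cultured 24 h at 37 C, then given Ro20-1724 (0.1 mM final) and compounds for 10 min at room temperature. NKH477 (200nM) was then added for 30 min. cAMP was read by HTRF.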

[17] = cAMP Responsive Elements (CRE) small molecule agonists, cell-based qHTS assay (AID 1963590)
Procedure, shortened: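 A CRE-responsive beta-lactamase reporter in HEK 293T cells was used. Treatment ran 3 h at 37 C; detection used LiveBLAzer B/G FRET substrate for 2 h at room temperature.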

[18] = cAMP Responsive Elements (CRE) small molecule antagonists, cell-based qHTS assay (AID 1963591; active = well fitted inhibition curve with a large enough effect in the signal ratio in the repeat runs, not every such curve was filed as active; the % refers to the signal ratio)
Procedure, shortened: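 HEK293T cells carrying a CRE-driven beta-lactamase reporter receive compound and NKH477 (0.25 uM final) for 3 h. Fluorescence from LiveBLAzer B/G FRET substrate is read after 2 h at room temperature.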

[19] = p53 small molecule agonists, cell-based qHTS assay (AID 1963582; active = well fitted activation curve with a large enough effect in the signal ratio in the repeat runs, not every such curve was filed as active; the % refers to the signal ratio)
Procedure, shortened: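 In this cell-based concentration-response screen, a p53 response element drives beta-lactamase; cells received DMSO-borne compounds after 5 h culture and were incubated a further 16 h before FRET substrate development.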

[20] = molecular target: 5-hydroxytryptamine receptor 2A (Homo sapiens) (UniProt P28223); assay: 5-hydroxytryptamine receptor 2A (HTR2A) small molecule antagonists, cell-based qHTS assay (AID 1963586); also: nearly all actives have a fitted effect of over 45% in size
Procedure, shortened: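 Antagonist-mode intracellular calcium assay: DOI (4 nM) added after 5 min compound pre-incubation at room temperature to dye-loaded HTR2A-CHO cells. Fluorescence followed for 3 min, sampled every second.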
% is scaled to controls: 0 for no effect and ±100 for the full control effect.

5-hydroxytryptamine receptor 2A (Homo sapiens), sequence (P28223 whole entry, looked up): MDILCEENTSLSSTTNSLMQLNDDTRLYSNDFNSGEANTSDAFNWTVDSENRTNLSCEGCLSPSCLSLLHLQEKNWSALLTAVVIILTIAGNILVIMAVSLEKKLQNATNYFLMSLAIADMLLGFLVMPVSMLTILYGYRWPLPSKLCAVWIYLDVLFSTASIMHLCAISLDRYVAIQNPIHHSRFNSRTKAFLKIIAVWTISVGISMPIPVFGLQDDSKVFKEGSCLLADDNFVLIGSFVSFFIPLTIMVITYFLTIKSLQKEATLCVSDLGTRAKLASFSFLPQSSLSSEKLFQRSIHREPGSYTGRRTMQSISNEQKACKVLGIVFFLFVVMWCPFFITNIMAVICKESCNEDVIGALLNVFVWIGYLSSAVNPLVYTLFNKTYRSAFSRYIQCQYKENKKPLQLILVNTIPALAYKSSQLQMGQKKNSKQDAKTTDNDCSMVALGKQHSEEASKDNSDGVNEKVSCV
Beta-2 adrenergic receptor (Homo sapiens), sequence (P07550 whole entry, looked up): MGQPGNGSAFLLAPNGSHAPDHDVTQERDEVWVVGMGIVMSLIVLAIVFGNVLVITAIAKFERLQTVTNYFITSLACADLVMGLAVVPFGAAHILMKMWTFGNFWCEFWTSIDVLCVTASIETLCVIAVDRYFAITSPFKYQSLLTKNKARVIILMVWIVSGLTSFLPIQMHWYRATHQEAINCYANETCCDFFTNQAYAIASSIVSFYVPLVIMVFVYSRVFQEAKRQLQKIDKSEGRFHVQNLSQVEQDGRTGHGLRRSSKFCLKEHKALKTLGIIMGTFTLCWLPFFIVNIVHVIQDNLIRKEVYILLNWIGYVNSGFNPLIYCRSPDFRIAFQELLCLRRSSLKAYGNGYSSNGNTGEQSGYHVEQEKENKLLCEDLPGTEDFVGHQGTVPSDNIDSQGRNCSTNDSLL
D(2) dopamine receptor (Homo sapiens), sequence (P14416 whole entry, looked up): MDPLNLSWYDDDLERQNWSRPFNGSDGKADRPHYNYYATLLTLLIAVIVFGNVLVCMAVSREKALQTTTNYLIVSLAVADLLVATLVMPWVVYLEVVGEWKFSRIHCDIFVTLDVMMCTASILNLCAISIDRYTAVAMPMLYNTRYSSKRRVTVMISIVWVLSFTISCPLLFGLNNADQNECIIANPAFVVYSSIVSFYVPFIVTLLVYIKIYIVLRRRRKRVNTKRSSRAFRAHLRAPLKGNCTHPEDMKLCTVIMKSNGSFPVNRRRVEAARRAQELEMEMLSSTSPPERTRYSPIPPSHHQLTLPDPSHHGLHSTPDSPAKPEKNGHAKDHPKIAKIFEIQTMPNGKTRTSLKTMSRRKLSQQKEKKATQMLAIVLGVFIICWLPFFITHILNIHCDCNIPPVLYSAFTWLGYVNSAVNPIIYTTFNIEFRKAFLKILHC
KiSS-1 receptor (Homo sapiens), sequence (Q969F8 whole entry, looked up): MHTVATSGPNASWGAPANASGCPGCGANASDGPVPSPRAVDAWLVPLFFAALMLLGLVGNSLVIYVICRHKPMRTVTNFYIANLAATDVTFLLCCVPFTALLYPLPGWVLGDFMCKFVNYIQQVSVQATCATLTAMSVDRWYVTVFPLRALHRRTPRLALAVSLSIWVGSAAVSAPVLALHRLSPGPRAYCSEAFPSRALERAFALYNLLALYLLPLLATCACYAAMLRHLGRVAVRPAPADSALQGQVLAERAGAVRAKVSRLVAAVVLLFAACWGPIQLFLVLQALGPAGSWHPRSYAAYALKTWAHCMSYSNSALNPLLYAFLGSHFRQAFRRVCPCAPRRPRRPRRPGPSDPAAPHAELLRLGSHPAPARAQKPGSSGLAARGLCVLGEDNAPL
Gonadotropin-releasing hormone receptor (Homo sapiens), sequence (P30968 whole entry, looked up): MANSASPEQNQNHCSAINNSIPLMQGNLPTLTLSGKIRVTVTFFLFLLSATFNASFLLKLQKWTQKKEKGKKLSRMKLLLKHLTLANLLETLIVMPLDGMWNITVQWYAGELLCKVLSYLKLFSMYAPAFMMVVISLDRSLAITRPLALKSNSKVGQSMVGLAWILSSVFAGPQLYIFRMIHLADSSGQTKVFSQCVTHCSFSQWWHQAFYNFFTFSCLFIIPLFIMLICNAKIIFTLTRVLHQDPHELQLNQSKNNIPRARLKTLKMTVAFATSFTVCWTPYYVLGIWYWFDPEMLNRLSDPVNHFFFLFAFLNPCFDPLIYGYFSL
Muscarinic acetylcholine receptor M1 (Homo sapiens), sequence (P11229 whole entry, looked up): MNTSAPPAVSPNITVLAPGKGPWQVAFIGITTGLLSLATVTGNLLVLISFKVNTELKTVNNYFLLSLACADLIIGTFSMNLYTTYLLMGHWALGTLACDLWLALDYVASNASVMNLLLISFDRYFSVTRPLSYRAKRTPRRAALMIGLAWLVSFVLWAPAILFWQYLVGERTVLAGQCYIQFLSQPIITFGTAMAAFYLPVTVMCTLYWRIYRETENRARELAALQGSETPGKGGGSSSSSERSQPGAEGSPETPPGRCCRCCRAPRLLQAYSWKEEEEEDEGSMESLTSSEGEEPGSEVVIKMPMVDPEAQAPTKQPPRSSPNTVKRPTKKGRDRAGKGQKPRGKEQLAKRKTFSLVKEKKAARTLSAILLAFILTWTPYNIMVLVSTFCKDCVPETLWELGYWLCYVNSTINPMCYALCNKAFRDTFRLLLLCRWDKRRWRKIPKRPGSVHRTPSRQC

NNc1nc(-c2ccc([N+](=O)[O-])cc2)cs1
active: Potency [1] 30.6 µM | Potency [2] 30.6 µM
inactive: Potency [3] | outcome [4] | outcome [5] | Potency [6] | Potency [7] | Potency [8] | Potency [9] | Potency [10] | Potency [11] | Potency [12] | Potency [13] | Potency [14]

CCCC[P+](C)(CCCC)CCCC
inactive: Potency [1] | Potency [2] | Potency [3] | outcome [4] | outcome [5] | Potency [6] | Potency [7] | Potency [8] | Potency [9] | Potency [10] | Potency [11] | Potency [12] | Potency [13] | Potency [15] | Potency [16] | Potency [14]

O=C(Nc1ccc([N+](=O)[O-])cc1)Nc1ccc([N+](=O)[O-])cc1
inactive: Potency [1] | Potency [2] | Potency [3] | outcome [4] | outcome [5] | Potency [6] | Potency [7] | Potency [8] | Potency [9] | Potency [10] | Potency [11] | Potency [12] | Potency [17] | Potency [18] | Potency [15] | Potency [16] | Potency [14]

CC(C)NNC(=O)c1ccncc1
inactive: Potency [1] | Potency [2] | Potency [3] | outcome [4] | outcome [5] | Potency [6] | Potency [7] | Potency [8] | Potency [9] | Potency [10] | Potency [17] | Potency [18] | Potency [16] | Potency [14]

CCCCCCCCCCCl
inactive: Potency [1] | Potency [2] | Potency [3] | outcome [4] | outcome [5] | Potency [6] | Potency [7] | Potency [8] | Potency [9] | Potency [10] | Potency [11] | Potency [12] | Potency [13] | Potency [17] | Potency [15] | Potency [16] | Potency [14]

CC(C)(C)NSc1nc2ccccc2s1
active: Potency [2] 24.8 µM
inactive: Potency [1] | Potency [3] | outcome [4] | outcome [5] | Potency [6] | Potency [7] | Potency [8] | Potency [9] | Potency [19] | Potency [20] | Potency [11] | Potency [12] | Potency [13] | Potency [17] | Potency [18] | Potency [15] | Potency [16] | Potency [14]

COc1cc2nc(N3CCN(C(=O)c4ccco4)CC3)nc(N)c2cc1OC
active: Potency [8] 0.972 µM | Potency [15] 14.6 µM
inactive: activity change, negative = cytotoxicity [1] -15.2% [at 19 µM] | activity, positive = activation [2] -0.0377% [at 19 µM] | activity change [3] -0.192% [at 11.8 µM, active compounds read high] | activation [4] 1.31% [at 15.8 µM] | activation [5] 0.594% [at 11.8 µM] | activation [6] -0.142% [at 13.5 µM] | activation [7] 0.86% [at 13.6 µM] | activity change, negative = cytotoxicity [9] 0.442% [at 13.5 µM] | activity change, negative = cytotoxicity [10] 24.1% [at 13.5 µM] | activation [17] -0.578% [at 19 µM] | activity change, negative = inhibition [18] 4.27% [at 18.9 µM] | activity change, negative = inhibition [14] 1.94% [at 18.9 µM]

N#CSCC(=O)O
inactive: Potency [1] | Potency [2] | Potency [3] | outcome [4] | outcome [5] | Potency [6] | Potency [7] | Potency [8] | Potency [9] | Potency [10] | Potency [11] | Potency [12] | Potency [13] | Potency [17] | Potency [18] | Potency [16] | Potency [14]
